Screening data: PubChem BioAssay, several laboratories
CYP2C9 inhib = inhibitors of human CYP2C9; AID 777; P11712; 96,000 compounds, 20% hits; CYP2C9 Supersomes, luciferin-H conversion, luminescence; inhibition, % at 5 µM;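 active = blocking of liver enzyme CYP2C9 beyond about 50% at 5 µM, limit read from the data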
CYP2C19 activ = increases human CYP2C19 enzyme activity. 96,000 tested, under 10 active. activation factor at 5 µM. recombinant CYP2C19, luciferin-H EGE luminescence; stronger effect = higher value; 0 = fully inhibited enzyme, 1 = untreated enzyme;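 active = activation factor of at least 2 at 5 µM in the primary screen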;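 also: 0 = wells with 2.5 mM tranylcypromine and 1 = vehicle-only wells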
Target sequence (P33261 whole entry, looked up): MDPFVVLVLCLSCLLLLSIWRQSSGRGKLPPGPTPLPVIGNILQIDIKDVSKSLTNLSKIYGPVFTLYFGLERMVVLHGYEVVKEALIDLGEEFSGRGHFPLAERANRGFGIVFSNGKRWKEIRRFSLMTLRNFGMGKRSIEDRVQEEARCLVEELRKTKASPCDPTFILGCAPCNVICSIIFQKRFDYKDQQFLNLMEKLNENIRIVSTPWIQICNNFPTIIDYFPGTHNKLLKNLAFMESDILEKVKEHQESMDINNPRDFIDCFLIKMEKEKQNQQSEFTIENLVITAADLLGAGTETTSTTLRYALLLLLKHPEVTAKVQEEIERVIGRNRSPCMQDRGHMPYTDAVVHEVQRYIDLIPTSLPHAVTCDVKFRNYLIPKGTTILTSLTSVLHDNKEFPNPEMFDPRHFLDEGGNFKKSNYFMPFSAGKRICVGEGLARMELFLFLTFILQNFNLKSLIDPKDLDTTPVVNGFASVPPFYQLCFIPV
CYP2C9 activ = increases human cytochrome P450 2C9 activity. P11712. recombinant CYP2C9, luciferin-H conversion, luminescence; stronger effect = higher value; factor 1 = untreated enzyme, 0 = blocked. activation factor at 5 µM. 96,000 compounds, 1.4% hits;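 active = activation factor of 2 or more for CYP2C9 at a 5 µM dose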;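 also: 0 = sulfaphenazole-blocked wells and 1 = vehicle-only wells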
EphB4 ephrin blk = EphB4-ephrin-B2 interaction antagonism | P54760 | EphB4 LBD / TNYL-RAW-Alexa532 peptide, fluorescence polarization | inhibition, % at 7 µM | 97,000 compounds, 0.15% hits | AID 720;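 active = inhibition above the screen-wide mean inhibition plus 3 SD, cut at about 15% in these data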;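 also: 0% = DMSO wells and 100% = excess unlabeled TNYL-RAW peptide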
CYP2C19 inh = blocks human cytochrome P450 2C19; CYP2C19 Supersomes, luciferin-H EGE luminescence, 30 min; 96,000 compounds, 21% hits; P33261; inhibition, % at 5 µM;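 active = CYP2C19 inhibition above a set limit at 5 µM in the primary screen, cut at about 50% in these data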;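 also: plate controls were negative control wells for no effect and 2.5 mM tranylcypromine positive control for full effect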
Starred values were filed as active, the others as inactive; · = no result shown. Rows were chosen to be rich in hits. Some 27% of all compounds tested hit in one or more screens of this group.

SMILES	CYP2C9 inhib	CYP2C19 activ	CYP2C9 activ	EphB4 ephrin blk	CYP2C19 inh
CCOC(=O)NCc1ccc(Cl)c(Cl)c1	-0.8	0.5	1	-0.4	46.2
COc1ccc(C(=O)NCc2cccnc2)cc1OC	-3.0	1	1	8.8	-3.7
COc1ccc(CNC(=O)CS(=O)Cc2nc(-c3ccc(C)cc3)oc2C)cc1 (stereo not drawn)	43.2	0.7	0.6	-11.4	33.9
N#CC1=C(Nc2ccccc2)SC=C(c2ccc(F)cc2)N=C1N1CCOCC1	10.9	1	0.9	2.1	-2.0
COc1cc2c(cc1OC)C1(Nc3c-2c(-c2ccccc2)nn3-c2ccccc2)C(=O)Nc2ccccc21 (stereo not drawn)	59.5*	1	0.4	-1.1	3.0
COc1cccc(NC(=O)c2cc(-c3cccnc3)nc3c(Cl)cccc23)c1	77.4*	0.6	0.2	-6.9	38.4
O=C(NCc1cccnc1)c1nnc(Cc2ccc(F)cc2)o1	20.2	0.2	0.8	·	78.2*
CCOC(=O)Cc1csc(NC(=O)COc2ccc(N(C)S(=O)(=O)c3ccc(C)cc3)cc2)n1	92.2*	0.1	0.1	-0.6	92.0*
c1ccc(-c2nnc(-c3ccncc3)o2)cc1	-6.7	0.2	1.1	-6.0	76.1*
COc1ccc2nc(C)cc(SCC(=O)N/N=C/c3cccc4ccccc34)c2c1	54.4*	1	0.5	-1.6	0.9
CC(=O)C(Cc1cnc(Cl)s1)(Cc1cnc(Cl)s1)C(C)=O	10.7	0.3	0.9	5.9	68.7*
Cc1nc(NCCc2ccccc2)c2oc3ccccc3c2n1	48.5	0.7	0.5	3.3	31.0
CCN(CC)c1ccc(NC(=O)COc2ccc(C)cc2)cc1	-54.0	0.3	1.5	0.6	65.7*
COc1cc2c(cc1NC(=O)C(c1ccccc1)c1ccccc1)CCCC2	95.9*	0.2	0	-10.1	83.1*
Cc1nn(-c2ccccc2)c2nc(-c3ccco3)cc(C(=O)O)c12	45.8	1.1	0.5	1.8	-5.8
CCc1nn(C(C)C(=O)NC(C)CCc2ccco2)c(=O)c2cc3occc3n12 (stereo not drawn)	77.3*	0.4	0.2	·	59.5*
CN(C)S(=O)(=O)c1cccc(NC(=O)Cn2cnc3ccccc3c2=O)c1	83.6*	0.6	0.2	4.1	42.7
CCn1c(CCNC(=O)c2ccc(Cl)cc2)nnc1SCC(=O)NC1CCCC1	16.4	1.1	0.8	4.2	-10.9
COc1cc(OC)c(C(=O)COc2ncnc3ccccc23)c(OC)c1	24.1	0.9	0.8	-0.9	13.8
CC(C)CN(Cc1cc2ccccc2[nH]c1=O)C(=O)c1cccnc1	-0.3	1	1	·	-4.4
Cc1nnc(C)n1/N=C/c1ccc(-c2ccccc2)cc1	-8.3	1	1.1	11.6	-3.3
O=C(Nc1ccc2c(c1)OCO2)[C@@H]1[C@@H]2C(=O)N(C3CCCCC3)C(=O)[C@@H]2C2c3ccccc3C=CN21 (stereo partly drawn)	8.2	1.1	0.9	-0.8	-8.3
CCCSC1=C(C#N)C(c2cccs2)C(C(=O)Nc2ccccc2)=C(C)N1 (stereo not drawn)	·	·	·	1.3	·
CCC1CCc2c(sc3ncnc(N4CCOCC4)c23)C1 (stereo not drawn)	42.7	0.1	0.6	3.9	89.1*
Cc1ccc(S(=O)(=O)NCCNC(=O)CN2CCCC2)cc1	-13.5	1.1	1.1	-2.9	-14.8
SMILES	CYP2C9 inhib	CYP2C19 activ	CYP2C9 activ	EphB4 ephrin blk	CYP2C19 inh
CN1C(=O)C(=C2CCCCCC2)SC1=S	10.2	0.9	0.9	0.9	14.3
Cc1nnc2n(C3CCCCC3)c(=O)c3c4c(sc3n12)COC(C)(C)C4	31.9	0.7	0.7	-0.5	32.6
Cc1ccc(-n2ncc3c(N4CCC5(CC4)OCCO5)ncnc32)c(C)c1	7.7	1.3	0.9	-3.7	-26.5
CCc1nnc(NC(=O)C2CCCN2C(=O)Nc2ccccc2OC)s1 (stereo not drawn)	34.3	0.8	0.7	-2.8	15.5
COc1ccc(OC)c(Nc2ncnc3ccccc23)c1	15.5	0.8	0.8	-1.0	24.1
C/C(N)=C(/C#N)C(=O)COc1ncnc2ccc(Br)cc12	11.2	0.8	0.9	11.3	20.6
CC(=O)c1cc2c(cc1NC(=O)CN1CCOCC1)OCO2	5.3	1	0.9	-7.4	-1.7
CCOc1cc(C)c(C(C)C)cc1S(=O)(=O)n1ccc(C)n1	37.7	0.5	0.6	4.3	54.2*
COc1ccc(OC)c(N(CC(=O)Nc2cccnc2)S(=O)(=O)c2ccc(C)cc2)c1	94.0*	0	0.1	-3.7	95.1*
Cc1ccc(C(=O)NNC(=S)Nc2cccc3ccccc23)s1	65.2*	0.6	0.3	1.5	38.5
O=C(O)c1ccc(NC(=S)NC(NC(=O)c2ccco2)C(Cl)(Cl)Cl)cc1 (stereo not drawn)	-6.9	1	1.1	2.4	-1.3
CC(C)(Oc1ccc(Cl)cc1)C(=O)NC1CCSC1=O (stereo not drawn)	·	·	·	1.1	·
CCOc1ccc(NC(=O)N2CCC(n3nnc4cc(C)ccc43)CC2)cc1	59.7*	0.1	0.4	3.7	88.6*
COc1ccc(N2CCN(C(=O)CSc3ncnc4scc(-c5ccc(C)cc5)c34)CC2)cc1	·	·	·	-1.9	·
CC(=O)N1CCN(c2ccccc2NC(=O)COc2cc(C)ccc2C(C)C)CC1	94.3*	0.1	0.1	-6.3	89.5*
CC(C)(C)C(=O)NCCCc1ccccc1	12.7	0.7	0.9	-5.7	32.0
Cc1cc2ncn(S(=O)(=O)c3ccc(S(=O)(=O)N4CCCCCC4)cc3)c2cc1C	·	·	·	-0.9	·
Cc1ccc(Cn2nnc3c(=O)[nH]c(C4CCN(S(=O)(=O)c5cc(C)ccc5C)CC4)nc32)cc1	97.2*	0.2	0	-1.1	79.2*
Cc1cccc(-n2c(C)n[nH]c2=S)c1C	-31.8	1.2	1.3	6.8	-23.1
Cc1ccc(CN(c2ccc(C(=O)Nc3cccnc3)cc2)S(C)(=O)=O)cc1	73.8*	0.1	0.3	0.9	90.6*
O=C(CSc1nc2ccccc2o1)NCc1ccc2c(c1)OCO2	95.0*	0	0.1	5.3	100.4*
N#Cc1nc(COc2ccccc2)oc1NCCCn1ccnc1	95.3*	0	0	4.3	99.8*
O=C(NCC1CCCO1)c1cc2n(n1)C(C(F)(F)F)CC(c1ccc(F)cc1)N2 (stereo not drawn)	30.5	0.7	0.7	·	25.1
COC(=O)C1=C(C)OC(N)=C(C#N)C1c1ccccc1 (stereo not drawn)	43.8	0.2	0.6	4.4	83.3*
Cc1nc2ccccc2c(=O)n1NCc1cccs1	21.4	0.3	0.8	1.1	74.6*
COC(=O)C1=C(C)NC2=C(C(=O)CC(C)(C)C2)C1c1cccc(C)n1 (stereo not drawn)	-14.9	1.1	1.1	3.2	-5.6
Cc1ccc(C(=O)NCCCCNC(=O)c2ccc(C)o2)o1	-11.3	1.2	1.1	5.3	-16.9
O=C(CSc1ncc(-c2ccccc2)[nH]1)Nc1ccccc1	56.4*	0.2	0.4	8.1	75.1*
